Assay results taken from PubChem BioAssay AID1347434 (National Center for Advancing Translational Sciences (NCATS), 2020).
In all, about 1,200 compounds went through this assay and about 30 (2%) were called active. About 23% were inconclusive and are not listed. The call rests on the fitted dose curve; in most records, active means well fitted inhibition curve with a large enough effect; inconclusive means small, poorly fitted or top-dose-only effect; inactive means flat fitted curve, though single readings scatter. This excerpt belongs to a sample that is enriched for actives.

The molecules below were run against Single-stranded DNA cytosine deaminase (Homo sapiens) (UniProt Q9GZX7) (assay: Confirmatory qHTS assay for inhibitors of Activation Induced Cytidine Deaminase (AID): AID signals). Conditions: recombinant AID, FRET deamination/UDG coupled fluorescence, 4 h; series mostly up to 115 µM; activity, negative = inhibition: at the top concentration.
In short: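 Read 1 (AID) was measured at 540 ex/590 em after a 30 min NaOH step. The reaction was AID (1 uM, 4/3x stock) with UDG, compound at final 7.32 nM - 114 uM for 10 min, then DJC20/DJC23 substrate for 4 hr at room temperature. A UDG read at 560/665 serves as counterscreen.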
On the % scale 0 is the no-effect control and ±100 the full control effect; potency means the concentration at half of the fitted maximal effect.

Chain of Single-stranded DNA cytosine deaminase (Homo sapiens) (Q9GZX7 whole entry, looked up): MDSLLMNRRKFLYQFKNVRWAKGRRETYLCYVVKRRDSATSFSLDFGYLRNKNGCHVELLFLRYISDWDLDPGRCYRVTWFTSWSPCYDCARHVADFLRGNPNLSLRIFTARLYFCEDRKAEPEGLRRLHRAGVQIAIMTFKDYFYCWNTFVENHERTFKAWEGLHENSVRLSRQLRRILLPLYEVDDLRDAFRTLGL

activity, negative = inhibition, inactive:
COc1cc(Cl)c(C)cc1NC(=O)CSc1ncc(S(=O)(=O)c2ccc(C(C)(C)C)cc2)c(=O)[nH]1 -18.9%
Cc1nc2nc(SCC(=O)NCc3ccccc3)nn2c(C)c1Cc1ccccc1Cl -23.7%
CCc1nc2ccc(C(=O)N3CCN(c4ccc(Cl)cc4)CC3)cc2nc1CC -22.4%
Cc1cccc(C)c1OCC(=O)N(Cc1ccco1)Cc1ccco1 -0.167%
CCOC(=O)c1ccc(NC(=O)CC2Nc3cccc4cccc(c34)NC2=O)cc1 (stereo not given) -7.25%
Cc1ccc(Cl)cc1NC(=O)C(C)n1nc(-c2ccccc2)ccc1=O (stereo not given) -16.4%
CCCN(CCC)C(=O)Cn1c(=O)n(Cc2ccc(C(=O)NCCc3ccc(OC)c(OC)c3)cc2)c(=O)c2ccccc21 -3.63%
CCc1ccc(CNC(=O)C(CC)n2nc(C)c3c(C)n(-c4ccccc4)nc3c2=O)cc1 (stereo not given) -18.2%
Cn1c(=O)c2c(-c3ccc(Br)cc3)n(CCc3ccccc3)cc2n(C)c1=O -16.2%
COc1ccc(NCc2nc3ccccc3n2CCOc2ccccc2C)cc1 -11.3%
Cc1cccc(C(=O)Nc2sc3c(c2C(=O)O)CCCC3)c1 -16.9%
CCn1c(SCc2ccc(F)cc2Cl)nc(=O)c2c(C(=O)OC)cc(C3CC3)nc21 -28.3%
O=c1cc2nc(-c3cccs3)nc(SCCOc3ccc(Cl)cc3)n2[nH]1 -10.7%
CCc1nnc2c(N3CCN(c4cccc(C)c4)C(C)C3)nc3ccccc3n12 (stereo not given) -18.2%
C=CCc1ccccc1OCCSc1nc(-c2ccc(C(C)(C)C)cc2)nc2cc(=O)[nH]n12 -11.2%
COc1cccc(-c2nc(CS(=O)CC(=O)N3CCN(c4cccc(C(F)(F)F)c4)CC3)c(C)o2)c1 (stereo not given) -23.9%
CCc1ccc(NC(=O)c2ccc3c(O)c(S(=O)(=O)c4ccccc4)c(=O)[nH]c3c2)cc1 -17.9%
O=C(CCCCCn1c(=O)[nH]c2ccccc2c1=O)NCc1ccc(Cl)cc1 9.51%
COc1ccc(S(=O)(=O)N(CC(=O)NC(C)c2ccccc2)c2ccc(C)cc2)cc1OC (stereo not given) 1.71%
O=C(c1noc2c1CCCCC2)N1CCN(c2ccc(Cl)cc2)CC1 -0.744%
COc1ccc(CC(=O)Nc2sc3c(c2C(=O)Nc2cccc(Cl)c2)CCCCC3)cc1 2.52%
Cc1ccc(C)c(N2CCN(CCCNc3ncnc4onc(-c5ccc(Cl)cc5)c34)CC2)c1 -2.73%
CCC(Sc1nc2c(sc3ccccc32)c(=O)n1CCc1ccc(OC)c(OC)c1)C(=O)N(CC)CC (stereo not given) -18.2%
Cc1ccc(S(=O)(=O)N2CCCC2C(=O)Nc2ccc(Br)cc2)cc1 (stereo not given) -1.15%
Cc1ccc2nc(Cl)c3cc(C(=O)N4CCCC(C)C4)sc3c2c1 (stereo not given) -2.34%
CCN(CC)c1cc(C)c2cc(NC(=O)c3cccc(OC)c3)ccc2n1 -9.48%
O=C(c1ccc(F)cc1)c1cn(Cc2ccccc2)c2cc3c(cc2c1=O)OCO3 -10.5%
CCc1ccc2c(c1)c(=O)c(S(=O)(=O)c1ccc(Cl)cc1)cn2CC -7.45%
CCOc1ccc(CCNC(=O)c2nc(-c3cccc(F)c3)n3c2CCCCC3)cc1OCC -12%
Cc1ccc(C)c(N2CCN(C(=O)Cn3nc(Cc4cccnc4)c4ccccc4c3=O)CC2)c1 -7.71%
CCOC(=O)C1=C(CN2CCN(c3cc(C)ccc3C)CC2)NC(=O)NC1c1ccccc1 (stereo not given) -4.99%
Cn1c(SCc2ccc(F)cc2)nc2ccc(C(=O)NCc3ccc(F)cc3)cc21 -11.1%
COc1ccc(N2CCN(C(=O)c3sc4nc5n(c(=O)c4c3C)CCC5)CC2)cc1 -13.6%
CCC1CCCCN1C(=O)CSc1nc2c([nH]c3ccccc32)c(=O)n1-c1cccc(OC)c1 (stereo not given) -12.2%
CN(c1ncnc2onc(-c3cccc(Cl)c3)c12)C1CCCCC1 -20.3%
CCOc1ccc(CN2CCc3nc(Nc4ccc(OC)cc4OC)ncc3C2)cc1 -2.62%
CCc1ccc(NS(=O)(=O)c2ccc3oc(=O)c4ncn(CC)c4c3c2)cc1 -15.8%
COc1ccc(CCN2CCC(CNC(=O)c3cnn(-c4ccccc4)c3C3CCN(C(=O)OC(C)(C)C)CC3)CC2)cc1 -15%
CC(C)c1ccc(S(=O)(=O)c2cnc(SCC(=O)Nc3cccc(C(F)(F)F)c3)nc2N)cc1 -5.26%
COc1cccc(Nc2cc(-c3ccccc3)nc(C)n2)c1 -3.46%
COc1ccc(C(=O)c2sc3nc4c(c(C(F)(F)F)c3c2N)CN(C(C)=O)CC4)cc1OC 6.76%
COc1ccccc1C(=O)Nc1ccc(C(=O)OCc2cc(=O)n3nc(C)sc3n2)cc1 2.56%
Cc1ccc(C)c(CN2C(=O)c3ccccc3S(=O)c3ccc(C(=O)N4CCC(C)CC4)cc32)c1 (stereo not given) -10.6%
O=C(CSc1nc2ccccc2nc1Cc1ccccc1)Nc1ccccc1C(F)(F)F 1.65%
O=C(NCc1ccccc1Cl)c1ccc2c(O)c(S(=O)(=O)c3ccccc3)c(=O)[nH]c2c1 -12.7%
CCCCOc1ccc(C(=O)NCC(c2ccc(Cl)cc2)N2CCOCC2)cc1 (stereo not given) -2.89%
CC(C)(C)OC(=O)N1CCC(c2c(C(=O)NCCN3CCC(Cc4ccccc4)CC3)cnn2-c2ccccc2)CC1 -19.5%
CCc1nn(CCCC(=O)N2CCN(c3cc(Cl)ccc3C)CC2)c(=O)c2cc3occc3n12 -25%
Cc1ccc(C2=NN(CC(=O)NCCCN(CC(C)C)CC(C)C)C(=O)CC2)cc1 -12.2%
CCN(C(=O)Cn1c(SCC(=O)Nc2ccc(OC)cc2)nc2ccccc21)c1cccc(C)c1 -22%
Cc1oc(-c2cccc(Br)c2)nc1Cn1c(SCc2cccc(F)c2)nc2cccnc21 0.648%
CCn1cc(C(=O)NCCCOC(C)C)c(=O)c2cc(S(=O)(=O)N(C)C3CCCCC3)ccc21 -14.5%
CCc1ccc(CNC(=O)c2cnc3sc(N(CC)CC)nn3c2=O)cc1 -15.7%
COc1ccc2c(c1)Cc1sc(NC(=O)c3cccc(C)c3)nc1-2 -15.7%
Cc1cccc(N2CCN(C(=O)C3CCN(c4ncnc5c4nc4n5CCCCC4)CC3)CC2)c1C -17.9%
Cc1ccc(N(CC(=O)N2CCN(c3cc(C)ccc3C)CC2)S(=O)(=O)c2c(C)nn(C)c2C)cc1 -24.2%
COc1ccccc1N1CCN(C(=O)c2cc3ccc4ccc(C)[nH]c4c3n2)CC1 3.08%
COc1ccc(C)cc1NC(=O)c1c(C)oc2ncn(CC(C)C)c(=O)c12 -3.76%
Cc1ccccc1OCc1nnc(SCc2cc(=O)c3ccc(C)c(C)c3[nH]2)n1C -24.7%
CCOC(=O)C1=C(CN(CC)Cc2ccccc2)NC(=O)NC1c1ccc(OC(C)C)cc1 (stereo not given) -13.7%
CN1CCN(c2nc3c(S(=O)(=O)c4ccc(Cl)cc4)nnn3c3ccsc23)CC1 -27.7%
CC1CCCCN1C(=O)CSc1nc2ccccc2nc1Cc1ccccc1 (stereo not given) -15.5%
CC1=Nc2cc(C(=O)N3CCC(C)CC3)ccc2Sc2ccc(Cl)cc21 -5.99%
Cc1cccc(N2CCN(C(=O)c3sc4nc5n(c(=O)c4c3C)CCC5)CC2C)c1 (stereo not given) -8.89%
Clc1ccc(-c2noc3ncnc(NCCCN4CCN(c5ccccc5)CC4)c23)cc1 0.554%
CCc1ccc(OCC(=O)N(Cc2ccc(Cl)cc2)C2CCS(=O)(=O)C2)cc1 (stereo not given) -5.69%
C=Cc1ccc(CSc2nc(-c3ccc(OC)cc3)nc3c2Cc2c(CO)cnc(C)c2O3)cc1 -8.87%
COc1ccc(C(=O)Nc2nc3n(n2)C(c2ccc(Cl)cc2)C=C(c2ccccc2)N3)cc1OC (stereo not given) -25.4%
Cc1cccc(N2CCN(C(=O)CS(=O)(=O)Cc3nc(-c4ccccc4C)oc3C)CC2C)c1 (stereo not given) 2.05%
CCc1nnc(SCc2cccc(F)c2)c2cc3sc(C)cc3n12 -18.8%
CCN(CC)CCNC(=O)c1ccc2c(=O)n3nc(Nc4ccccc4OC)sc3nc2c1 -25.4%
COc1ccc(OC)c(Nc2sc(C(=O)c3ccccc3)c(N)c2S(=O)(=O)c2ccccc2)c1 -2.04%
COc1ccc(-n2c(-c3ccc(C)cc3)cc3c2CC(C)(C)CC3=O)c(OC)c1 -15.8%
Cc1cccc(CCNc2ncnc3onc(-c4ccc(Cl)cc4)c23)c1 2.28%
Cn1nc(-c2ccc(C(=O)Nc3ccc(F)cc3)cc2)c2ccccc2c1=O -28.5%
Fc1ccc(Cn2c(-c3cccc(Br)c3)nc3ccccc32)cc1 -17.1%
Cc1ccc(C)c(Cn2nc(-c3cc(C)ccc3C)ccc2=O)c1 -23.4%
O=C(NCCn1cc(SCc2ccc(C(F)(F)F)cc2)c2ccccc21)c1cccs1 7.38%
Cc1cccc(Cn2c(=O)n3nc(-c4ccccc4)nc3c3ccccc32)c1 -4.38%
COc1ccc2c(C)cc(SCC(=O)Nc3nsc(-c4ccc(C(C)(C)C)cc4)n3)nc2c1 -8.76%
Cc1cccc(N(CC(=O)NCCSCc2cccc(Cl)c2)S(=O)(=O)c2ccccc2)c1C -3.57%
CCc1nc(Nc2ccc(F)c(Cl)c2)c2c3c(sc2n1)CCCC3 2.84%

Potency, active:
Cc1ccc(-c2nc(NC(=O)CSc3cc(C)c4ccccc4n3)ns2)cc1 28.2 µM
CCCCC1CCC(CCCC(C)CCC(=O)O)CC1 (stereo not given) 35.5 µM
Cc1cc2c(C(C)C)c(O)c(O)c(C=O)c2c(O)c1-c1c(C)cc2c(C(C)C)c(O)c(O)c(C=O)c2c1O 31.6 µM
OCC1O[C@H]([S-])[C@H](O)[C@@H](O)[C@@H]1O.[Au+] (stereo not given in full) 12.6 µM
COc1cc(/C=C(\C#N)C(=O)Nc2nnc(C(F)(F)F)s2)ccc1OCc1ccc(C(F)(F)F)cc1C(F)(F)F 31.6 µM
CC(=O)O[C@H]1C[C@@H]2CC[C@@H]3[C@H](CC[C@@]4(C)[C@H]3C[C@H]([N+]3(C)CCCCC3)[C@@H]4OC(C)=O)[C@@]2(C)C[C@@H]1[N+]1(C)CCCCC1 17.8 µM
CC(C)c1ccc(NC(=O)c2ccc3c(O)c(S(=O)(=O)c4ccccc4)c(=O)[nH]c3c2)cc1 31.6 µM
CCCCCCCCc1ccc(-c2ccc(C(=O)O)cc2)cc1 35.5 µM
